HT1080-NT tox – kills 2HG-producing HT-1080-NT fibrosarcoma cells; AID 686970; HT-1080-NT fibrosarcoma viability, CellTiter-Glo ATP luminescence, 48 h; Potency, µM (top dose mostly 46.1 µM), most hits filed as cytotoxic; actives 1.6% (n = 360,000);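 also: NT is the 2HG producing partner of a matched IDH1 knockdown line; nearly all actives have a fitted effect of over 55% in size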
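HT-1080-NT; 750 cells/well; 5% FBS RPMI; 48 h compound, 37 degrees C; CellTiter-Glo luminescence; curve fitting and curve-class assignment.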
HT1080 IDH1KD tx – toxicity to HT-1080 IDH1 knockdown cells (counter line) | HT-1080 IDH1 knockdown viability, ATP luminescence, 48 h | actives 2% (n = 360,000) | Potency, µM (series often up to 46.1 µM), most hits filed as cytotoxic
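Viability of IDH1-knockdown HT-1080 fibrosarcoma cells was assessed by CellTiter-Glo after 48 h at 37 °C with titrated compound; concentration-effect curves were classified by fit quality and response size.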
KB-V1 MDR tox – kills drug-selected multidrug resistant KB-V1 cells. KB-V1 MDR cells viability, CellTiter-Glo, 72 h. actives 3.4% (n = 400,000). Potency, µM (top dose mostly 46.1 µM), usual class: cytotoxic; also: nearly all actives have a fitted effect of over 60% in size
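KB-V1 MDR subline cells in DMEM (phenol-red free, 10% FBS) exposed to compounds in qHTS concentration series for 72 h at 37 degrees C. Viability read by CellTiter-Glo luminescence; concentration-effect curves fitted after normalization and correction.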
MCF10A rereplic – induces DNA re-replication in MCF 10a normal breast cells; MCF 10A DNA re-replication, Hoechst nuclear intensity, 48 h; Potency, µM (top dose mostly 46.1 µM), actives largely listed as activators; actives 2.9% (n = 350,000); AID 624296; also: nearly all actives have a fitted effect of over 50% in size
KB-3-1 cytotox – KB-3-1 parental cell cytotoxicity; KB-3-1 viability, CellTiter-Glo ATP luminescence, 72 h; actives 1.4% (n = 400,000); Potency, µM (titrated, usually from 46.1 µM), hits mostly cytotoxic; AID 1347075; also: nearly all actives have a fitted effect of over 60% in size
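Viability of parental KB-3-1 cells, measured by CellTiter-Glo luminescence, followed a 72 h incubation at 37 °C with pinned compounds in phenol-red-free DMEM containing 10% FBS.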
SW480 rereplic – induces DNA re-replication in SW480 colon adenocarcinoma cells | actives 1.8% (n = 340,000) | Potency, µM (doses to about 46.1 µM), hits mostly activators | SW480 DNA re-replication, Hoechst DNA content imaging, 48 h | AID 624297; also: nearly all actives have a fitted effect of over 55% in size
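Image-based DNA-content assay: after two days of treatment, nuclei were labelled with the DNA dye Hoechst and imaged, and hits were compounds raising the count of nuclei showing high fluorescence intensity.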
Hits are given with their value; – = inactive; ? = inconclusive; · = no result given; ! = not confirmed by another sample. Hits are enriched below; roughly 8% of the tested compounds scored in any of these assays. Calls follow the shape of the dose curve; as a rule, active = well fitted curve in the direction sought with a large enough effect; inconclusive = small, poorly fitted or top-dose-only effect, or another doubt; inactive = no such curve, though single readings can be large; an effect the other way counts as inactive or inconclusive.

SMILES | HT1080-NT tox | HT1080 IDH1KD tx | KB-V1 MDR tox | MCF10A rereplic | KB-3-1 cytotox | SW480 rereplic
Cc1ccc(C#N)c(SCc2ccccc2F)n1 | – | – | – | – | – | ?
Cc1ccccc1N1C(=O)CC(Sc2nnc(-c3ccccc3)o2)C1=O (centres undefined) | ? | ? | – | ? | – | 16.4µM
Cc1cc(C)c2sc(N(CCCN(C)C)C(=O)c3ccc(S(=O)(=O)N(C)Cc4ccccc4)cc3)nc2c1 | – | – | 21µM | ? | ? | ?
CCCn1c(SCC#N)nc2c(c1=O)C1(CCCC1)Cc1ccccc1-2 | ? | ? | – | ? | – | –
COc1ccc(NC(=O)CN(C)C(=O)c2csc3c2CCCC3)cc1 | – | – | ? | – | – | –
C=CCn1c(=NC(=O)c2cc(Cl)sc2Cl)sc2cc(S(N)(=O)=O)ccc21 | ? | ? | ? | 20.6µM | – | –
CN=c1scc(-c2cccs2)n1/N=C/c1ccc(O)c(O)c1O | – | ? | ? | – | ? | ?
CCCCCCCCOC(=O)c1cc([N+](=O)[O-])c(Sc2ncnc3nc[nH]c23)c([N+](=O)[O-])c1 | ? | 13µM | ? | – | ? | ?
COc1cccc(CNC(=O)CCCn2ncn3c(cc4occc43)c2=O)c1OC | · | · | – | · | – | ·
CC1(C)CC[C@]2(CO)CC[C@]3(C)C(=CCC4[C@@]5(C)CC[C@H](O)[C@@](C)(CO)C5CC[C@]43C)[C@@H]2C1 (some centres undefined) | – | – | – | 10µM | – | –
O=C(CC1N=C2c3ccccc3N=C(SCc3cccc(Cl)c3)N2C1=O)NCCc1ccccc1 (centres undefined) | · | · | – | · | – | ·
COC(=O)c1scc(-c2ccc(C)cc2)c1S(=O)(=O)Nc1cccc(C(F)(F)F)c1 | · | · | – | · | – | ·
Cc1cccc(-c2nc3c(c(SCC(=O)N4CCOCC4)n2)Cc2c(CO)cnc(C)c2O3)c1 | ? | ? | – | – | 15µM | –
O=C(Nc1ccncc1)c1ccc(-c2ccccc2)cc1 | – | – | – | ? | 23µM | ?
COc1cc(C2c3cc4c(cc3C(O[C@@H]3OC5COC(c6cccs6)OC5C(O)C3O)C3COC(=O)C23)OCO4)cc(OC)c1O (some centres undefined) | · | · | · | ? | · | –
COCCCNC(=O)c1ccc(Cn2c(=O)c3ccccc3n(CC(=O)Nc3c(C)cccc3C)c2=O)cc1 | · | · | – | · | – | ·
CC1C/C(=C\c2cccnc2)C(=O)/C(=C/c2cccnc2)C1 (centres undefined) | ? | 2.9µM | ? | ? | ? | ?
Cc1cc(O)ccc1N/C=C(\C#N)c1nc2ccccc2o1 | – | – | – | 18µM | – | ?
COc1cc(CNC(C)(C)CO)cc(Br)c1OCc1ccc(Cl)cc1Cl | 16µM | 16µM | 18µM | 18µM | ? | –
O=C1C(=Cc2ccccc2Cl)CCc2ccccc21 | ? | ? | ? | · | 21µM | ·
COC(=O)c1c(C)oc2ccc(N(C(=O)c3ccncc3)S(=O)(=O)c3ccccc3)cc12 | – | – | – | – | ? | –
COc1cccc(/C=N/NC(=O)C[n+]2ccccc2)c1O | – | – | – | ? | – | ?
COc1ccc2cc(CN(CC3COCCO3)S(=O)(=O)c3ccccc3)c(=O)[nH]c2c1 (centres undefined) | – | – | – | – | – | –
Cc1ccc(N2C(=O)N(CC(=O)C(C)(C)C)c3ccccc3S2(=O)=O)cc1C | · | · | – | · | – | ·
Cc1ccc(NC(=O)NCC2CCN(Cc3cccc(Cl)c3)CC2)cc1Cl | 11.6µM | – | ? | ? | ? | –
SMILES | HT1080-NT tox | HT1080 IDH1KD tx | KB-V1 MDR tox | MCF10A rereplic | KB-3-1 cytotox | SW480 rereplic
COc1ccccc1CNC(=O)CN1C(=O)COc2ccc(S(=O)(=O)N3CCC(C)CC3)cc21 | · | · | ? | · | – | ·
O=C(Cn1c(=O)c2sccc2n(Cc2cccc([N+](=O)[O-])c2)c1=O)NCCc1ccccc1 | – | ? | 8.2µM | – | – | –
CCOc1ccc(NC(=O)N2CCN(C(=O)c3nsc4ccccc34)CC2)cc1 | · | · | – | · | – | ·
CCN(CC)CCNc1ccc(CO)c2sc3ccccc3c(=O)c12 | 11.6µM | 20.6µM | ? | ? | 16.4µM | ?
Cc1cc(N2CCN(C(C(=O)NC3CCCC3)c3ccc(-c4ccccc4)cc3)CC2)c2ccccc2n1 (centres undefined) | – | – | 21µM | · | ? | ·
CCn1cc(C(=O)N(C)Cc2ccccc2)c(=O)c2cc(S(=O)(=O)N3CCc4ccccc4C3)ccc21 | · | · | – | · | – | ·
Cc1ccc(NC(=O)CN2C(=O)CCc3cc(S(=O)(=O)N4CCOCC4)ccc32)cc1F | · | · | – | · | – | ·
CCCCCCCCCOC(=O)CNc1nc(C#N)nc(NCC(=O)OCCCCCCCCC)n1 | · | · | – | · | ? | ·
Nc1ccccc1C#CC(=O)c1ccccc1 | ? | ? | – | 8.2µM | ? | ?
COc1ccc(OC)c(CNS(=O)(=O)c2ccc3c(c2)CCCN3C(C)=O)c1 | · | · | – | · | – | ·
Cc1ccc(C)c(NC(=O)C(Sc2ncnc3ccccc23)c2ccccc2)c1 (centres undefined) | – | – | 16µM | ? | – | –

Compound activity (PubChem)
